# Experimental data from paper PMC4878873.
# Target: COP9 signalosome complex subunit 4 (UniProt Q9BT78)
# Assay: cross-link between two proteins; cross-linking mass spectrometry
# Sequence of E3 ubiquitin-protein ligase RBX1, P62877 (P62877 whole entry): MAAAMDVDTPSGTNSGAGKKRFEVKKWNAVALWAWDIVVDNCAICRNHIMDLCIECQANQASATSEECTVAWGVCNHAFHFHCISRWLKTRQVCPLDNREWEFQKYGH
substance,measurement,value
"E3 ubiquitin-protein ligase RBX1, P62877",listed as a hit,yes
